Reference: the supplement of paper PMC11001985

Each target was assayed with C#CCNC(=O)CCSSCCC(=O)NCCc1ccc(C=O)c(C=O)c1 (assay: lysine labeling ratio R10:1 (500 µM / 50 µM probe), SILAC-ABPP in living cells; higher = lower intrinsic lysine reactivity toward the probe, active = 2 or less). Details: HeLa; probe concentrations 500 vs 50 µM.
Procedure, shortened: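 The two probe levels, 50 µM and 500 µM, of an alkyne-tagged, disulfide-linked lysine probe were applied to living light and heavy SILAC HeLa cells in PBS at room temperature, and the labels were run in both forward and reverse orientation. Mixed lysates underwent biotin-azide click chemistry, trypsin digestion, neutravidin capture, DTT release and alkylation before LC-MS/MS on a TIMS-TOF Pro. R is the filtered median high-probe/low-probe MS1 peptide ratio for each lysine, summarised as the median over forward and reverse replicates. Nothing above 20 is reported; such values are set to 20.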

Chain of UniProt P05787 (P05787 whole entry): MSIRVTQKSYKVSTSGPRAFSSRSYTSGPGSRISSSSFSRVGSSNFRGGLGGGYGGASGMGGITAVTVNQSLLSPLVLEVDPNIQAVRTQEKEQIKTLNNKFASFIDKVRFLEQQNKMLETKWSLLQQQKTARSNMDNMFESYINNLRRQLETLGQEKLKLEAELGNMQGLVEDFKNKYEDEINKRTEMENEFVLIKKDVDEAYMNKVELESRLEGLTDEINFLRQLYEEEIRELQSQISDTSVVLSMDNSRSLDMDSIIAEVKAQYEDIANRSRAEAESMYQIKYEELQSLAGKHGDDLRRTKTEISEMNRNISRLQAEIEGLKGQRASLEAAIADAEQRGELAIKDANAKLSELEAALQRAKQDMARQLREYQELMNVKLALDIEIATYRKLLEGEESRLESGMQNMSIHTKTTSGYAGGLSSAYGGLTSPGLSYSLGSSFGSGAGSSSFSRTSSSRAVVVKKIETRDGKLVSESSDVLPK
Chain of UniProt Q9Y490 (Q9Y490 whole entry): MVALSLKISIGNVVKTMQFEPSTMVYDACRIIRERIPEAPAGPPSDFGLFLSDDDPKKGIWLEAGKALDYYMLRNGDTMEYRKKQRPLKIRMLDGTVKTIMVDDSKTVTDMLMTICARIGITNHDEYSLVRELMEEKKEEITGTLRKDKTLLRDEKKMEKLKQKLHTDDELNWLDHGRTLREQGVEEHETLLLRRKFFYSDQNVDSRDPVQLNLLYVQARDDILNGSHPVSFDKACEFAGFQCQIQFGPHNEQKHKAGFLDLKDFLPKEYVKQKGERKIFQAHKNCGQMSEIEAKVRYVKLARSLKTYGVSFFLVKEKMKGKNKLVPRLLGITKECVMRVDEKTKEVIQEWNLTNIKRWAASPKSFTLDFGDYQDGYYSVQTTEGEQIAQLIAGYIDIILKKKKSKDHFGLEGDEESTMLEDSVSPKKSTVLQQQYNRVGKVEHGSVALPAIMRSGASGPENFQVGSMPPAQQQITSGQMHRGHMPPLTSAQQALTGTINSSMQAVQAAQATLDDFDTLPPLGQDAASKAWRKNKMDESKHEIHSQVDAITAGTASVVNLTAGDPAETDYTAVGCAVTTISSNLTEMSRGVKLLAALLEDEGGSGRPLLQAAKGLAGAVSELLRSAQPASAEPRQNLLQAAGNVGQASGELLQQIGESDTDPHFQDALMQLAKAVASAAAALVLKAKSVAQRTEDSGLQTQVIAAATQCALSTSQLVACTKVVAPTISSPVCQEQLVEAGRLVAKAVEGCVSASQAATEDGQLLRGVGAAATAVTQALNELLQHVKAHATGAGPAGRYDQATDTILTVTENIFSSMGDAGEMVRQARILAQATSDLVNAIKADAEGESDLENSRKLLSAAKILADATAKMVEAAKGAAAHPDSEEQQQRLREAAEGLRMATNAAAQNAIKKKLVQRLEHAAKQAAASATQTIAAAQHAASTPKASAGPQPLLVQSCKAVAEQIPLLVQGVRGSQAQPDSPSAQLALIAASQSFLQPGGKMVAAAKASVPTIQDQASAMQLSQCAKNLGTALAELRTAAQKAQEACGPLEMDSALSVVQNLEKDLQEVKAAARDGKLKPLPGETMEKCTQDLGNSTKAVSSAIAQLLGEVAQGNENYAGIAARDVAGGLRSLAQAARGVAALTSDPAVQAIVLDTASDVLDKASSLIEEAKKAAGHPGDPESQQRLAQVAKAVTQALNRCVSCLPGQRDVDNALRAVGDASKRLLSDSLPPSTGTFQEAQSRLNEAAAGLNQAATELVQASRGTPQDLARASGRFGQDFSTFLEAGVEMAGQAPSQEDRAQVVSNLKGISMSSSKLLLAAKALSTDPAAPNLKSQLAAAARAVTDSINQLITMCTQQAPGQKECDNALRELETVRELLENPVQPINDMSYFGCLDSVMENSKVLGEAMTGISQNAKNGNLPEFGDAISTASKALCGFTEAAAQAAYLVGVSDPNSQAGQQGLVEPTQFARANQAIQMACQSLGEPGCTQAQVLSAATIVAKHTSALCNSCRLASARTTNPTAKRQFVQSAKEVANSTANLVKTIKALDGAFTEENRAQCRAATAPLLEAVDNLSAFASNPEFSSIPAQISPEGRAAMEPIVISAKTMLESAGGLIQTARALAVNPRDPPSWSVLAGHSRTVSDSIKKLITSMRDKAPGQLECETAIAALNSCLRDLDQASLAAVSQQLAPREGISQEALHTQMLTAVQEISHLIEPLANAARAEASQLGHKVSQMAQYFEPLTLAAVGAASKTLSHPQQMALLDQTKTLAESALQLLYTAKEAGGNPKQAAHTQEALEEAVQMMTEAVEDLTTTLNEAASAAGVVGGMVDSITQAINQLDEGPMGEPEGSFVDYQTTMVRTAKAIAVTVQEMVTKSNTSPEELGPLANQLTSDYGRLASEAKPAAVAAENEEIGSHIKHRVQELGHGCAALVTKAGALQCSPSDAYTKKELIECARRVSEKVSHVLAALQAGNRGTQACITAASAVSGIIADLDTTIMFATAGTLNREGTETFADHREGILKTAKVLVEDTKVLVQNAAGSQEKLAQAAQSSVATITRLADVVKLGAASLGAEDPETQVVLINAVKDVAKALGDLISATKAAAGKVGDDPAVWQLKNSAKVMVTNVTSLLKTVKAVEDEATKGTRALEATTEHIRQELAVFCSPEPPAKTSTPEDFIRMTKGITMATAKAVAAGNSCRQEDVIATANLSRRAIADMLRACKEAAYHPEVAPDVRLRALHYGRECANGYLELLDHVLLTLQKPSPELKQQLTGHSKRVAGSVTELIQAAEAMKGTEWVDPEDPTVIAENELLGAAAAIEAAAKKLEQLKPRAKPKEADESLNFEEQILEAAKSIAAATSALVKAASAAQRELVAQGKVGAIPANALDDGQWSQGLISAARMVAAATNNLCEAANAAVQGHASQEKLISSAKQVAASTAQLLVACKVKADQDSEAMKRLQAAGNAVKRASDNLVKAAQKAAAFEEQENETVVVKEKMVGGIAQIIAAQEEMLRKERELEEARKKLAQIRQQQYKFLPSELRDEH
Chain of UniProt Q96EY1 (Q96EY1 whole entry): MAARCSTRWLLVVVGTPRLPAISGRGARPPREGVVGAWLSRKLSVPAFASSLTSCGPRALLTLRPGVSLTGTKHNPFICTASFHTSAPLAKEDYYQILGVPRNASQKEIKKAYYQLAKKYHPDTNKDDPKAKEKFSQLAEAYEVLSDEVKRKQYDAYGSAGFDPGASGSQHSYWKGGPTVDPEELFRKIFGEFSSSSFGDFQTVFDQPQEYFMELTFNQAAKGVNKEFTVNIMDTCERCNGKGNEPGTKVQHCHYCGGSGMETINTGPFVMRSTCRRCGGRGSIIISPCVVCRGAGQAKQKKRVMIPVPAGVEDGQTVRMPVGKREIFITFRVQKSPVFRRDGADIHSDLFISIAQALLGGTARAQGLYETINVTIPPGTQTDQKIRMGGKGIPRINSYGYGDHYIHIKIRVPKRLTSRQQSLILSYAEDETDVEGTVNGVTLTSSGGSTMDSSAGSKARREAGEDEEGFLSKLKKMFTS
Chain of UniProt P10809 (P10809 whole entry): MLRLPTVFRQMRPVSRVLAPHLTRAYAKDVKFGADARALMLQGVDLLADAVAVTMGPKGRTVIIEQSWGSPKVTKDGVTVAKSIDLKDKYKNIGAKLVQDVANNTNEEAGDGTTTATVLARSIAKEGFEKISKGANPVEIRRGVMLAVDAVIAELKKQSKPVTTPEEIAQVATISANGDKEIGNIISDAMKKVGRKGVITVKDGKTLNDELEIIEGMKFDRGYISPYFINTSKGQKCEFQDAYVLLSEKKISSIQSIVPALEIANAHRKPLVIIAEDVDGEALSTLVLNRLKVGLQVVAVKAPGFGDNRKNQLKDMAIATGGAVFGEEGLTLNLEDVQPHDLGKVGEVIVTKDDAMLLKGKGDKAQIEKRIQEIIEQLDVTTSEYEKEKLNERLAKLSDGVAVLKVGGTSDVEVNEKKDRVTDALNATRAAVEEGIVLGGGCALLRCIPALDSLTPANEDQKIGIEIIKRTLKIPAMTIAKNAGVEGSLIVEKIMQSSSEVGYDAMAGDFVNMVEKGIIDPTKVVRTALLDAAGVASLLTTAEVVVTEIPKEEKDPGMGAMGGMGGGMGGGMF
Chain of UniProt Q9BY67 (Q9BY67 whole entry): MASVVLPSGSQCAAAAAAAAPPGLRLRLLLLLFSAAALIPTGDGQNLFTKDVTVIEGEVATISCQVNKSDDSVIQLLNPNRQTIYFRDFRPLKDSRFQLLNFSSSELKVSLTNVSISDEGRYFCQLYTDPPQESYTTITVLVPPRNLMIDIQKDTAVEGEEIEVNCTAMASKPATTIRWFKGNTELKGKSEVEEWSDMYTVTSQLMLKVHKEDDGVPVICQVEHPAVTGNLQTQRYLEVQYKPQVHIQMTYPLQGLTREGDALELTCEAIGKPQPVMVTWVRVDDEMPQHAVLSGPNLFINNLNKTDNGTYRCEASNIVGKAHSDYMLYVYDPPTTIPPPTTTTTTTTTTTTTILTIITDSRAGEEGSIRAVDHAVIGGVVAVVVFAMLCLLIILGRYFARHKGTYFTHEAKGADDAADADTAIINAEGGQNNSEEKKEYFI
Chain of UniProt Q9Y639 (Q9Y639 whole entry): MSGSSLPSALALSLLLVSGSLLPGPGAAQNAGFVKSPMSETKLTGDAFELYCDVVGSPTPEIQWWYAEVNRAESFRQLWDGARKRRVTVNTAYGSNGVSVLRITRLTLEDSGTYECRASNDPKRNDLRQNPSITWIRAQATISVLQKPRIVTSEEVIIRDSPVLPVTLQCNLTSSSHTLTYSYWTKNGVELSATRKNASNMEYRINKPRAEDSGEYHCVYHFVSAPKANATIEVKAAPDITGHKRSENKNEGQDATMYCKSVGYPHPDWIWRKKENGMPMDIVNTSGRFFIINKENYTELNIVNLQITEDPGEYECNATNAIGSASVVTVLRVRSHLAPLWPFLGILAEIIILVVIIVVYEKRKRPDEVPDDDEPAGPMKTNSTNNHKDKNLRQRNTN
Chain of UniProt P61604 (P61604 whole entry): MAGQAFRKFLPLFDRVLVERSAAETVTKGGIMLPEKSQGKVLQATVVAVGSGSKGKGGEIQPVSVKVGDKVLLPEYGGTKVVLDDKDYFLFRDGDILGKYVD

Lysine labeling ratio R10:1, active:
RPS19 (lysine site: K43) (UniProt P39019) 0.56
DNAJA3 (lysine site: K391) (UniProt Q96EY1) 1.5
MYH9 (lysine site: K1648) (UniProt P35579) 1.22
PAICS (lysine site: K286) (UniProt P22234) 1.42
SLC25A11 (lysine site: K57) (UniProt Q02978) 1.95
PCMT1 (lysine site: K125) (UniProt P22061) 1.38
UniProt P46781 (lysine site: K30) 1.01
TLN1 (lysine site: K147) (UniProt Q9Y490) 1.5
CCT4 (lysine site: K29) (UniProt P50991) 1.71
EEF2 (lysine site: K42) (UniProt P13639) 1.82
SLC1A4 (lysine site: K239) (UniProt P43007) 1.94
AHCY (lysine site: K20) (UniProt P23526) 1.54
DST (lysine site: K3977) (UniProt Q03001) 1.83
NPTN (lysine site: K260) (UniProt Q9Y639) 1
LRP1 (lysine site: K806) (UniProt Q07954) 1.57
HSPA5 (lysine site: K96) (UniProt P11021) 1.44
UniProt Q13275 (lysine site: K239) 1.5
UniProt P62258 (lysine site: K125) 1.05
AHNAK (lysine site: K134) (UniProt Q09666) 1.99

Lysine labeling ratio R10:1, inactive:
MICA (lysine site: K94) (UniProt Q29983) 2.63
L1CAM (lysine site: K222) (UniProt P32004) 9.33
HSPD1 (lysine site: K250) (UniProt P10809) 2.65
PLXNB2 (lysine site: K1110) (UniProt O15031) 4.66
UniProt Q8WXI7 (lysine site: K13228) 11.9
HSPE1 (lysine site: K99) (UniProt P61604) 4.89
UniProt P62263 (lysine site: K125) 5.61
PTGFRN (lysine site: K752) (UniProt Q9P2B2) 3.57
ROBO1 (lysine site: K316) (UniProt Q9Y6N7) 6.23
CADM1 (lysine site: K93) (UniProt Q9BY67) 4.95
SEMA3C (lysine site: K724) (UniProt Q99985) 4.97
UniProt P05787 (lysine site: K11) 6.14
UniProt P04626 (lysine site: K200) 6.23
UniProt P05787 (lysine site: K465) 5.11
ST13 (lysine site: K230) (UniProt P50502) 4.87
RPL28 (lysine site: K72) (UniProt P46779) 2.12
SPTAN1 (lysine site: K1699) (UniProt Q13813) 3.27
ACSL3 (lysine site: K679) (UniProt O95573) 2.71
TCP1 (lysine site: K272) (UniProt P17987) 2.44
ACTN4 (lysine site: K592) (UniProt O43707) 6.67
CANX (lysine site: K118) (UniProt P27824) 2.15
